Data as given in PubChem BioAssay (NCATS).
Values joined by “and” are separate entries in the source; they are usually repeats but may differ in a detail not shown here. Equal entries are not always repeated. Results filed as inconclusive are left out. Active and inactive are the calls of the source. Calls follow the shape of the full dose curve.

Assay: qHTS Assay for Lipid Storage Modulators (AID 1519); as to activity change, negative = inhibition: % is scaled to controls: 0 for no effect and ±100 for the full control effect
Conditions: Drosophila S3 cells, BODIPY lipid droplet/cell ratio, laser cytometry; at 57.5 µM (top of the series); cells loaded with oleic acid
Summary of the method: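 Cells seeded at 5,000 per well were treated with compounds over a concentration series and loaded with oleic acid (400 uM, as added). Lipid droplet fluorescence (488 nm excitation, 500-530 nm channel) was read by laser-scanning cytometry and normalized to 20 uM Triacsin C.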

Structure (SMILES)	activity change, negative = inhibition
COc1ccc(C(=O)O)c(O)c1OC	7.29% (inactive)
COc1c(-c2ccc(O)c(O)c2)oc2cc(O)cc(O)c2c1=O	0.206% (inactive)
CCOC(=O)c1c(C)cc(OC)cc1O	-10.6% (inactive)
O=C(c1cccc(F)c1)N1CCC[C@@]2(CCN(C(c3ccccc3)c3ccccc3)C2)C1	-11.6% (inactive)
CC(=O)Oc1ccc2c(c1C(C)C)CCC1C(C)(C)CCC[C@@]21C (some centres undefined)	2.03% (inactive)
COC(=O)CCCOc1ccc(Cl)cc1Cl	5.51% (inactive)
NCC1OC(n2cnc3c(=O)[nH]c(N)nc32)C(O)C1O (centres undefined)	2.55% (inactive)
CC(=O)OC1CC2C(C)(C)CCC(=O)[C@@]2(C)C2CC[C@@]3(C)C(c4ccoc4)OC(=O)C4OC43[C@]12C (some centres undefined)	2.56% (inactive)
O=c1cc(-c2ccc(O)c(O)c2)oc2cc(OC3OC(CO)C(O)C(O)C3O)cc(O)c12 (centres undefined)	7.95% (inactive)
C=CC(C1=CC(=O)C(OC)=CC1=O)c1ccccc1 (centres undefined)	-14.6% (inactive)
COc1ccc(-c2cc(=O)c3c(OC)c(OC)c(OC)c(OC)c3o2)cc1	-5.75% (inactive)
COc1ccccc1CNc1ncnc2ccc(-c3cccnc3)cc12	3.28% (inactive)
CC1(C)C(O)CC[C@]2(C)C1CC[C@@]1(C)C2C(=O)C=C2[C@@H]3C[C@@](C)(C(=O)O)CC[C@@]3(C)CCC21C (some centres undefined)	9.4% (inactive)
O=c1c(-c2ccccc2)coc2cc(O)cc(O)c12	13.9% (inactive)
COC(=O)c1c(OC)cc2c(c1C)Oc1c(Cl)c(OC(C)=O)c(Cl)c(C)c1C(=O)O2	5.48% (inactive)
COc1ccc2c(c1)OCc1c-2oc2cc(OC)ccc12	8.22% (inactive)
Cc1ccccc1-c1ccc2ncnc(N(C)Cc3ccco3)c2c1	2.17% (inactive)
O=c1c(O)c(-c2ccc(O)c(O)c2)oc2c(OC3OC(CO)C(O)C(O)C3O)c(O)cc(O)c12 (centres undefined)	0.918% (inactive)
CN(Cc1ccco1)c1nc(-c2cccc(C#N)c2)nc2ccccc12	10.1% (inactive)
COc1ccc(-c2nc3cnc(Nc4cccc(OC)c4)nc3n(CCC#N)c2=O)cc1	-18.1% (inactive)

Structure (SMILES)	activity change, negative = inhibition
CC1=CC2C(CC1=O)C(C)=CCC2C(C)C (centres undefined)	1.38% (inactive)
CC1(C)C=CC(=O)[C@]2(C)C1CC(=O)[C@]1(C)C2CC[C@@]2(C)C(c3ccoc3)OC(=O)C3OC321 (some centres undefined)	-11.5% (inactive)
COc1ccc2c(c1)[C@@]1(C)CCC[C@](C)(CO)C1CC2 (some centres undefined)	8.34% (inactive)
COc1ccc2c(c1)OCC(Cc1ccc(OC)c(OC(C)=O)c1)C2=O (centres undefined)	2.81% (inactive)
CC(=O)OC1CCC23CC1(C)CCC2C(C)(C)CC3OC(C)=O (centres undefined)	2.71% (inactive)
C#C[C@]1(OC(C)=O)CCC2C3CCC4=CC(=O)CCC4C3CC[C@]21C (some centres undefined)	-18.5% (inactive)
COC(=O)c1c(OC)cc2c(c1C)Oc1c(Cl)c(O)c(Cl)c(C)c1C(=O)O2	6.08% (inactive)
CN(Cc1ccco1)c1nc(-c2ccccc2Cl)nc2ccccc12	11.9% (inactive)
O=C1CC[C@@]23/C=C/C(=O)NCCCCNCCCNC(=O)/C=C/c4ccc(c2c4)OC3C1 (some centres undefined)	2.57% (inactive)
O=C(O)c1cc(O)c2c(c1)C(=O)c1cc(O)cc(O)c1C2=O	8.22% (inactive)
COc1ccc2c(c1)OC/C(=C/c1ccc(O)c(O)c1)C2=O	9.34% (inactive)
CC(=O)OC1CC[C@]2(C)C(CC(OC(C)=O)[C@@]3(C)C4=CC(=O)OC(c5ccoc5)[C@]4(C)CCC23)C1(C)C (some centres undefined)	-24.5% (inactive) and -12.6% (inactive) and 0.61% (inactive)
COc1cccc(-c2nc(Nc3ccncc3)c3ccccc3n2)c1	-7.83% (inactive)
N#C/C(=C\c1ccc(O)c(O)c1)C(=O)NCCCCc1ccccc1	-2.23% (inactive)
COc1cccc(-c2cncnc2NCc2ccc(OC)cc2OC)c1	7.71% (inactive)
CC(=O)Oc1ccc2c(c1)CCC1C2CC[C@]2(C)C(OC(C)=O)CCC12 (some centres undefined)	-2.53% (inactive)
COc1cc(-c2coc3cc(OCc4ccccc4)c(OC)c(O)c3c2=O)cc(O)c1OC	-4.72% (inactive)
COc1cc(C/C=C/c2ccccc2)c(OC)cc1O	1.85% (inactive)
N[C@H](C(=O)O)C(O)C(O)C(O)CO (some centres undefined)	2.74% (inactive)

Same assay, conditions: Drosophila S3 cells, BODIPY lipid droplet/cell ratio, laser cytometry; measured here: cell count channel max response; cells loaded with oleic acid

Structure (SMILES)	max response
COc1ccc(C(=O)O)c(O)c1OC	8.57%
COc1c(-c2ccc(O)c(O)c2)oc2cc(O)cc(O)c2c1=O	-16.5%
CCOC(=O)c1c(C)cc(OC)cc1O	3.28%
O=C(c1cccc(F)c1)N1CCC[C@@]2(CCN(C(c3ccccc3)c3ccccc3)C2)C1	5.27%
CC(=O)Oc1ccc2c(c1C(C)C)CCC1C(C)(C)CCC[C@@]21C (some centres undefined)	13.7%
COC(=O)CCCOc1ccc(Cl)cc1Cl	14%
NCC1OC(n2cnc3c(=O)[nH]c(N)nc32)C(O)C1O (centres undefined)	-3.82%
Nc1nc2n[nH]nc2c(=O)[nH]1	15.7%
CC(=O)OC1CC2C(C)(C)CCC(=O)[C@@]2(C)C2CC[C@@]3(C)C(c4ccoc4)OC(=O)C4OC43[C@]12C (some centres undefined)	0.203%
O=c1cc(-c2ccc(O)c(O)c2)oc2cc(OC3OC(CO)C(O)C(O)C3O)cc(O)c12 (centres undefined)	6.89%
C=CC(C1=CC(=O)C(OC)=CC1=O)c1ccccc1 (centres undefined)	-0.41%
COc1ccc(-c2cc(=O)c3c(OC)c(OC)c(OC)c(OC)c3o2)cc1	-19.4%
COc1ccccc1CNc1ncnc2ccc(-c3cccnc3)cc12	-9.63%
CC1(C)C(O)CC[C@]2(C)C1CC[C@@]1(C)C2C(=O)C=C2[C@@H]3C[C@@](C)(C(=O)O)CC[C@@]3(C)CCC21C (some centres undefined)	16.2%
O=c1c(-c2ccccc2)coc2cc(O)cc(O)c12	-5.73%
COC(=O)c1c(OC)cc2c(c1C)Oc1c(Cl)c(OC(C)=O)c(Cl)c(C)c1C(=O)O2	2.97%
COc1ccc2c(c1)OCc1c-2oc2cc(OC)ccc12	-1.79%
Cc1ccccc1-c1ccc2ncnc(N(C)Cc3ccco3)c2c1	20.6%
O=c1c(O)c(-c2ccc(O)c(O)c2)oc2c(OC3OC(CO)C(O)C(O)C3O)c(O)cc(O)c12 (centres undefined)	-2.75%
CN(Cc1ccco1)c1nc(-c2cccc(C#N)c2)nc2ccccc12	1.16%

Structure (SMILES)	max response
COc1ccc(-c2nc3cnc(Nc4cccc(OC)c4)nc3n(CCC#N)c2=O)cc1	16.5%
CC1=CC2C(CC1=O)C(C)=CCC2C(C)C (centres undefined)	3.62%
CC1(C)C=CC(=O)[C@]2(C)C1CC(=O)[C@]1(C)C2CC[C@@]2(C)C(c3ccoc3)OC(=O)C3OC321 (some centres undefined)	-7.57%
COc1ccc2c(c1)[C@@]1(C)CCC[C@](C)(CO)C1CC2 (some centres undefined)	17.7%
COc1ccc2c(c1)OCC(Cc1ccc(OC)c(OC(C)=O)c1)C2=O (centres undefined)	1.86%
CC(=O)OC1CCC23CC1(C)CCC2C(C)(C)CC3OC(C)=O (centres undefined)	3.38%
C#C[C@]1(OC(C)=O)CCC2C3CCC4=CC(=O)CCC4C3CC[C@]21C (some centres undefined)	-10.7%
COC(=O)c1c(OC)cc2c(c1C)Oc1c(Cl)c(O)c(Cl)c(C)c1C(=O)O2	-4.22%
CN(Cc1ccco1)c1nc(-c2ccccc2Cl)nc2ccccc12	14.1%
O=C1CC[C@@]23/C=C/C(=O)NCCCCNCCCNC(=O)/C=C/c4ccc(c2c4)OC3C1 (some centres undefined)	7.49%
O=C(O)c1cc(O)c2c(c1)C(=O)c1cc(O)cc(O)c1C2=O	22.4%
COc1ccc2c(c1)OC/C(=C/c1ccc(O)c(O)c1)C2=O	0.529%
CC(=O)OC1CC[C@]2(C)C(CC(OC(C)=O)[C@@]3(C)C4=CC(=O)OC(c5ccoc5)[C@]4(C)CCC23)C1(C)C (some centres undefined)	6.99% and 9.73% and 16%
COc1cccc(-c2nc(Nc3ccncc3)c3ccccc3n2)c1	-14.4%
N#C/C(=C\c1ccc(O)c(O)c1)C(=O)NCCCCc1ccccc1	21.1%
COc1cccc(-c2cncnc2NCc2ccc(OC)cc2OC)c1	3.12%
CC(=O)Oc1ccc2c(c1)CCC1C2CC[C@]2(C)C(OC(C)=O)CCC12 (some centres undefined)	4%
COc1cc(-c2coc3cc(OCc4ccccc4)c(OC)c(O)c3c2=O)cc(O)c1OC	-3.67%
COc1cc(C/C=C/c2ccccc2)c(OC)cc1O	4.35%
N[C@H](C(=O)O)C(O)C(O)C(O)CO (some centres undefined)	-0.517%
